According to publication PMC5540273 (PLoS ONE, 2017):

How the values were obtained:
Settings in all cases: concentration: 1 μM, replicates: in singlicate; n = 1
NEK11 = tested on: NEK11
NEK1 = tested on: NEK1
NEK2 = tested on: NEK2
NEK3 = tested on: NEK3
NEK4 = tested on: NEK4
NEK5 = tested on: NEK5
NEK6 = tested on: NEK6
NEK7 = tested on: NEK7
NEK9 = tested on: NEK9
NIK = tested on: T1, NIK
T1 construct: gene MAP3K14

NIM1 = tested on: T2, NIM1
T2 construct: gene MGC42105

NLK = tested on: NLK
OSR1 = tested on: T3, OSR1
T3 construct: gene OXSR1

PAK1 = tested on: PAK1
PAK2 = tested on: PAK2
PAK3 = tested on: PAK3
PAK4 = tested on: PAK4
PAK6 = tested on: PAK6
PAK7 = tested on: PAK7
PCTK1 = tested on: T4, PCTK1
T4 construct: gene CDK16
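Note: KINOMEscan kinase panel screen.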

SMILES | %Inh (NEK11) [%] | %Inh (NEK1) [%] | %Inh (NEK2) [%] | %Inh (NEK3) [%] | %Inh (NEK4) [%] | %Inh (NEK5) [%] | %Inh (NEK6) [%] | %Inh (NEK7) [%] | %Inh (NEK9) [%] | %Inh (NIK) [%] | %Inh (NIM1) [%] | %Inh (NLK) [%] | %Inh (OSR1) [%] | %Inh (PAK1) [%] | %Inh (PAK2) [%] | %Inh (PAK3) [%] | %Inh (PAK4) [%] | %Inh (PAK6) [%] | %Inh (PAK7) [%] | %Inh (PCTK1) [%]
CCn1c(-c2nonc2N)nc2c(-c3ccccc3)ncc(OCCCN)c21.O=C(O)C(F)(F)F.O=C(O)C(F)(F)F [GSK260205] | 1 | 0 | 1 | 7 | 21 | 1 | 0 | 0 | 0 | 30 | 39 | 94.5 | 3 | 2 | 31 | 49 | 0 | 0 | 0 | 0
O=C(Nc1n[nH]c2nc(-c3ccccc3)ccc12)C1CC1 [SB-708999] | 36 | 0 | 0 | 2 | 5 | 49 | 24 | 0 | 7 | 18 | 29 | 78 | 17 | 0 | 0 | 5 | 0 | 0 | 0 | 16
O=C(Nc1n[nH]c2nc(-c3cccc(O)c3)ccc12)C1CC1 [SB-711805] | 7 | 4 | 2 | 19 | 0 | 0 | 0 | 0 | 8 | 8 | 0 | 96.7 | 0 | 0 | 18 | 0 | 0 | 100 | 4 | 52
CC(C)c1nc(-c2cccc(NS(=O)(=O)c3c(F)cccc3F)c2)c(-c2ccnc(Nc3ccc(N4CCOCC4)nc3)n2)s1.Cl [GSK1723980] | 97.8 | 0 | 48 | 0 | 6 | 0 | 55 | 76 | 88 | 95.4 | 0 | 97 | 4 | 19 | 16 | 73 | 0 | 0 | 0 | 99.9
Nc1ncc(-c2ccc3nccc(-c4ccncc4)c3c2)cc1S(=O)(=O)N1CCCCC1 [GSK1693850] | 0 | 2 | 8 | 4 | 0 | 18 | 0 | 0 | 15 | 11 | 0 | 13 | 5 | 18 | 8 | 14 | 0 | 0 | 18 | 0
O=C(Nc1n[nH]c2nc(-c3ccccc3O)ccc12)C1CC1 [SB-711880] | 0 | 0 | 0 | 18 | 0 | 0 | 0 | 3 | 6 | 18 | 0 | 10 | 0 | 0 | 0 | 0 | 33 | 8 | 26 | 11
Cc1ccc(O)cc1Nc1ccnc2ccc(C(C)(C)C)cc12 [GW856805] | 23 | 21 | 9 | 39 | 1 | 17 | 20 | 25 | 10 | 31 | 52 | 1 | 30 | 23 | 50 | 0 | 17 | 34 | 2 | 12
CN(C)c1ncnc2nc[nH]c12 [SKF-31736] | 0 | 0 | 0 | 41 | 0 | 12 | 0 | 0 | 0 | 51 | 4 | 0 | 0 | 8 | 43 | 12 | 6 | 0 | 15 | 17
COC(=O)Nc1nc2ccc(Oc3ccc(CC(=O)Nc4cc(C(F)(F)F)ccc4F)cc3)cc2[nH]1 [GW680903] | 0 | 0 | 0 | 6 | 14 | 13 | 0 | 0 | 45 | 25 | 26 | 22 | 3 | 19 | 22 | 15 | 0 | 0 | 97.7 | 0
COc1ccc(C2=C(Nc3cccc(O)c3)C(=O)NC2=O)cc1 [SB-390766] | 19 | 0 | 0 | 18 | 5 | 34 | 0 | 0 | 0 | 6 | 0 | 35 | 4 | 15 | 12 | 30 | 0 | 10 | 0 | 5
Cc1cc(-c2c(-c3ccc(F)cc3)ncn2CCCN2CCOCC2)nc(N)n1 [SB-222517] | 0 | 33 | 0 | 25 | 0 | 0 | 9 | 0 | 0 | 12 | 0 | 17 | 0 | 0 | 66 | 0 | 1 | 1 | 0 | 0
CCOc1nccc(-c2c(-c3ccc(F)cc3)ncn2C2CCNCC2)n1 [SB-249175] | 50 | 9 | 0 | 13 | 0 | 31 | 4 | 10 | 7 | 5 | 44 | 45 | 47 | 6 | 29 | 0 | 32 | 3 | 6 | 26
Nc1ncc(-c2cn[nH]c2)c2scc(-c3ccc4c(c3)CCN4C(=O)Cc3ccccc3)c12 [GSK2593067] | 87 | 7 | 85 | 0 | 11 | 21 | 3 | 0 | 0 | 3 | 17 | 0 | 13 | 0 | 0 | 51 | 0 | 0 | 0 | 3
Cn1cc(-c2cnc(N)c3c(-c4ccc5c(c4)CCN5C(=O)Cc4ccccc4)csc23)cn1 [GSK2593074] | 47 | 0 | 28 | 1 | 0 | 5 | 0 | 0 | 0 | 0 | 0 | 17 | 0 | 17 | 0 | 13 | 0 | 17 | 3 | 0
CSc1ccc(NC2=C(c3ccc(Cl)cc3)C(=O)NC2=O)cc1 [SB-317658] | 28 | 4 | 0 | 0 | 0 | 29 | 33 | 0 | 1 | 21 | 0 | 0 | 6 | 2 | 28 | 36 | 2 | 29 | 0 | 0
CC(C)NCC(Cc1ccccc1)NC(=O)c1cc(Br)c(-c2ccnc3[nH]ccc23)s1.Cl.Cl (stereo not shown) [GSK1383281] | 0 | 91.9 | 13 | 16 | 0 | 68 | 0 | 0 | 0 | 0 | 0 | 22 | 1 | 11 | 0 | 75 | 18 | 47 | 47 | 1
CN(c1ccc(NC(=O)N2CCN(CCCN3CCOCC3)CC2)cc1)c1ccnc(Nc2ccc(CS(C)(=O)=O)cc2)n1.Cl [GW830899] | 0 | 0 | 14 | 9 | 0 | 3 | 14 | 0 | 0 | 0 | 0 | 0 | 0 | 0 | 0 | 0 | 0 | 25 | 2 | 0
N#CC1(c2cccc(C(=O)Nc3cccc(Oc4ccc5nc(NC(=O)C6CC6)sc5n4)c3)c2)CC1 | 0 | 40 | 0 | 30 | 0 | 0 | 0 | 0 | 0 | 0 | 0 | 0 | 0 | 3 | 27 | 0 | 0 | 15 | 0 | 0
COc1cccc(NC(=O)NCCNc2ccnc(Nc3ccc(F)cc3)n2)c1 [GSK1379879] | 0 | 0 | 0 | 9 | 0 | 11 | 0 | 0 | 0 | 27 | 17 | 8 | 17 | 16 | 8 | 0 | 0 | 0 | 0 | 0
Cc1cc(-c2ccnc(Nc3cccc(C#N)c3)n2)cc(C)c1O [GSK1440913] | 1 | 0 | 0 | 43 | 1 | 83 | 0 | 0 | 13 | 62 | 12 | 16 | 13 | 34 | 28 | 0 | 0 | 0 | 0 | 16
